ChEMBL document CHEMBL3988442, “University of Dundee, Small-Polar-MMV Screening Library” (2021)

The compounds below were run against AMP-activated protein kinase, AMPK (Homo sapiens) (UniProt P54646+O43741+P54619+Q9UGJ0+Q9Y478+Q13131+Q9UGI9) (assay: AMP-dependent Kinase enzyme assay. An in vitro enzyme assay that detects ADP turnover that is directly proportional to AMPK activity. This uses naive AMPK that is activated during the assay with MK-8722). Conditions: 30 µM.
Type: functional
Design: scale not given: direction of the effect not stated beside the values

Question: `CCS(=O)(=O)N(C)C(=O)c1cc(C)n(-c2cccc(OC)c2)c1C` was tested. Which Percent Effect did it give?
Answer: -7.29%

Question: How did the Percent Effect turn out when `CCN(Cc1cccc(Cl)c1)Cc1nc2c(cnn2C)c(=O)[nH]1` was run?
Answer: 3.13%

Question: For `Cc1cc(-c2cnn(CCNC(=O)C3CCCO3)c2C2CC2)on1` (stereo not given), which Percent Effect is on record?
Answer: 12%

Question: With `COc1ccc(NC(=O)N2CCCC2c2ccco2)cc1OC` (stereo not given) as the compound, how does the Percent Effect read?
Answer: 7.21%

Question: How did the Percent Effect turn out when `Cn1cnc2c1C(COCC1CCOCC1)CN(C1CCOCC1)C2` (stereo not given) was run?
Answer: 10.9%

Question: For `CCC(C)NC(=O)Cc1c(C)nc2c(c1C)c(=O)[nH]n2C` (stereo not given), which Percent Effect is on record?
Answer: 1.2%

Question: For `CN(C)C(=O)CN1C[C@@H]2CC[C@H](C1)N(Cc1cccc(Cl)c1Cl)C2`, which Percent Effect is on record?
Answer: 1.3%

Question: For `Cn1ccc(CN2CCC(COC3CCCC3)CC2)cc1=O`, which Percent Effect is on record?
Answer: -8.16%

Question: With `Cn1cc(CCNC(=O)CCc2ccc3c(c2)OCO3)cn1` as the compound, how does the Percent Effect read?
Answer: 0.891%

Question: How did the Percent Effect turn out when `Cc1cc(C(=O)N2CC[C@H](OCC3CC3)[C@@H]2Cc2cccnc2)no1` was run?
Answer: 0.886%

Question: Which Percent Effect does the source give for `O=C(c1ccc(=O)[nH]n1)N1CC(c2nc(Cc3ccccc3)no2)C1` here?
Answer: -1.62%

Question: How did the Percent Effect turn out when `Cc1cnn(CC2CCCCN2C(=O)c2ccc3nnc(C)n3c2)c1` (stereo not given) was run?
Answer: -0.0421%

Question: Which Percent Effect does the source give for `CN(Cc1ccco1)C(=O)[C@H]1CSCN1C(=O)OC(C)(C)C` here?
Answer: -5.01%

Question: How did the Percent Effect turn out when `c1csc(-c2nc(CNC3CCc4ncnn4C3)co2)c1` (stereo not given) was run?
Answer: -1.01%

Question: With `Cn1cc(CCNC(=O)NCc2nnc3n2CCC3)cn1` as the compound, how does the Percent Effect read?
Answer: -4.15%

Question: `Cc1nn(C)c(N(C)C)c1CNCc1cccnc1-n1cncn1` was tested. Which Percent Effect did it give?
Answer: 1.44%

Question: With `Cn1ncc2c(=O)[nH]c(CN3CCCC3Cc3ccccc3)nc21` (stereo not given) as the compound, how does the Percent Effect read?
Answer: -0.517%

Question: Which Percent Effect does the source give for `COc1ccccc1CC1CCCN(CC(N)=O)C1` (stereo not given) here?
Answer: 0.0164%

Question: With `Cc1noc(C(C)C)c1C(=O)NCc1cc(F)cc(F)c1` as the compound, how does the Percent Effect read?
Answer: 7.66%

Question: `Cc1nc(CN(Cc2ccccc2)C2CCS(=O)(=O)C2)oc1C` (stereo not given) was tested. Which Percent Effect did it give?
Answer: -3.46%

Each compound was assayed against Sialic acid-binding Ig-like lectin 9 (Homo sapiens) (UniProt Q9Y336) (assay: Hs-Siglec9 ALPHAscreen SOP 20170721). Conditions: 10 µM.
Design: scale not given: direction of the effect not stated beside the values

Sialic acid-binding Ig-like lectin 9 (Homo sapiens), sequence (Q9Y336 whole entry): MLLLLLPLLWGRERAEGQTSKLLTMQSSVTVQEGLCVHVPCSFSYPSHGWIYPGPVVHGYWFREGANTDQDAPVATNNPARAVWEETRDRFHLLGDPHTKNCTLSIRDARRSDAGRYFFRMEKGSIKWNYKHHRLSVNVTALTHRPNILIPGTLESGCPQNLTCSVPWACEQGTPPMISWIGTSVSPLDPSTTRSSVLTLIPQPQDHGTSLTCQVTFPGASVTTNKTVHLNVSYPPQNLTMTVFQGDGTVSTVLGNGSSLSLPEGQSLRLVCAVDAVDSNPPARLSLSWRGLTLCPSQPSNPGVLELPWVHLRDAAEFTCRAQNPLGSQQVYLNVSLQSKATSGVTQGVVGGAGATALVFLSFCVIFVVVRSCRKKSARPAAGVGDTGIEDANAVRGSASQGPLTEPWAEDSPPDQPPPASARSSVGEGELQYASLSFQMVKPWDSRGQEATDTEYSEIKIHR

Question: For `CCn1cc(Br)c(C(=O)NCc2cccnc2)n1`, which Percent Effect is on record?
Answer: 5.82%

Question: Which Percent Effect does the source give for `CCNC(=O)N1CCCCC1CCO` (stereo not given) here?
Answer: 17.1%

Question: With `Cc1ccc(CN2Cc3c(C(=O)N(C)C)nn(C)c3C2)s1` as the compound, how does the Percent Effect read?
Answer: 6.15%

Question: With `COc1ccc(-n2ccc(C(=O)N3CCC(C(N)=O)C3)n2)cc1` (stereo not given) as the compound, how does the Percent Effect read?
Answer: 6.17%

Question: Which Percent Effect does the source give for `CC(C)(C)C(=O)NCCC(=O)NC(C)(C)c1ccc2c(c1)OCCO2` here?
Answer: -1.99%

Question: How did the Percent Effect turn out when `Cn1ncc2c(NCCOc3ccc(F)cc3)nc(C3CCCC3)nc21` was run?
Answer: 7.22%

Question: With `O=C(CCc1ccsc1)NCC1CCN(c2ccccc2)C1` (stereo not given) as the compound, how does the Percent Effect read?
Answer: -4.12%

Question: For `CC(NC(=O)COc1nc(C(C)(C)C)no1)c1ccco1` (stereo not given), which Percent Effect is on record?
Answer: 2.63%

Question: `CCOCCN1CCN(Cc2nnc(C3CC3)o2)CC1CC` (stereo not given) was tested. Which Percent Effect did it give?
Answer: 17.7%

Question: `Cc1nccc(CNC(=O)NCCOc2ccc(F)c(F)c2)n1` was tested. Which Percent Effect did it give?
Answer: 27.5%

Question: `COC[C@]12COC[C@H]1CN(Cc1cc(OC)cc(OC)c1)C2` was tested. Which Percent Effect did it give?
Answer: 2.27%

Question: With `CN(C)CC(=O)N1CCC2(CC1)CN(c1ccsc1)C(=O)CO2` as the compound, how does the Percent Effect read?
Answer: -6.49%

Question: `COc1ccc(-c2nnc(SC(C)C(=O)NC3CC3)[nH]2)c(OC)c1` (stereo not given) was tested. Which Percent Effect did it give?
Answer: -2.88%

Question: How did the Percent Effect turn out when `Cc1cc(NC(=O)CCN2CCCC2Cn2cncn2)no1` (stereo not given) was run?
Answer: 2.13%

Question: With `CCN(CC)c1ccc(C(=O)NCc2cccnc2-n2cncn2)cn1` as the compound, how does the Percent Effect read?
Answer: 48.7%

Question: Which Percent Effect does the source give for `O=C(c1ccco1)N1CCOCC2(C1)CN(c1ccccc1)C(=O)CO2` (stereo not given) here?
Answer: 17.4%

Question: For `O=C(Cc1ccc2c(c1)CCO2)N1CCCCC1Cn1cccn1` (stereo not given), which Percent Effect is on record?
Answer: 4.66%

Question: With `CCCc1cc(=O)[nH]c2nnc(SCC(=O)NCc3ccc(C)cc3)n12` as the compound, how does the Percent Effect read?
Answer: 6.56%

Question: Which Percent Effect does the source give for `CCc1cnc(CN(C(C)=O)C2CCN(CCc3cnn(C)c3)C2)o1` (stereo not given) here?
Answer: -1.24%

Question: Which Percent Effect does the source give for `Cc1nc(C)n(CC2CCCN(CCc3ccncc3)C2)n1` (stereo not given) here?
Answer: 18.2%

Question: With `CCS(=O)(=O)N(C)C(=O)c1cc(C)n(-c2cccc(OC)c2)c1C` as the compound, how does the Percent Effect read?
Answer: 7.26%

Question: How did the Percent Effect turn out when `CCN(Cc1cccc(Cl)c1)Cc1nc2c(cnn2C)c(=O)[nH]1` was run?
Answer: -4.85%

Question: For `Cc1cc(-c2cnn(CCNC(=O)C3CCCO3)c2C2CC2)on1` (stereo not given), which Percent Effect is on record?
Answer: 8.12%

Question: For `COc1ccc(NC(=O)N2CCCC2c2ccco2)cc1OC` (stereo not given), which Percent Effect is on record?
Answer: -3.22%

Question: `Cn1cnc2c1C(COCC1CCOCC1)CN(C1CCOCC1)C2` (stereo not given) was tested. Which Percent Effect did it give?
Answer: 4.02%

Question: How did the Percent Effect turn out when `CCC(C)NC(=O)Cc1c(C)nc2c(c1C)c(=O)[nH]n2C` (stereo not given) was run?
Answer: 14%

Question: For `CN(C)C(=O)CN1C[C@@H]2CC[C@H](C1)N(Cc1cccc(Cl)c1Cl)C2`, which Percent Effect is on record?
Answer: -0.255%

Question: `Cn1ccc(CN2CCC(COC3CCCC3)CC2)cc1=O` was tested. Which Percent Effect did it give?
Answer: 2.17%

Question: For `Cn1cc(CCNC(=O)CCc2ccc3c(c2)OCO3)cn1`, which Percent Effect is on record?
Answer: 13.4%

Question: `Cc1cc(C(=O)N2CC[C@H](OCC3CC3)[C@@H]2Cc2cccnc2)no1` was tested. Which Percent Effect did it give?
Answer: -3.88%

Question: How did the Percent Effect turn out when `O=C(c1ccc(=O)[nH]n1)N1CC(c2nc(Cc3ccccc3)no2)C1` was run?
Answer: 7.99%

Question: For `Cc1cnn(CC2CCCCN2C(=O)c2ccc3nnc(C)n3c2)c1` (stereo not given), which Percent Effect is on record?
Answer: -9.14%

Question: How did the Percent Effect turn out when `CN(Cc1ccco1)C(=O)[C@H]1CSCN1C(=O)OC(C)(C)C` was run?
Answer: 13.2%

Question: Which Percent Effect does the source give for `c1csc(-c2nc(CNC3CCc4ncnn4C3)co2)c1` (stereo not given) here?
Answer: 1.84%

Question: How did the Percent Effect turn out when `Cn1cc(CCNC(=O)NCc2nnc3n2CCC3)cn1` was run?
Answer: 10.9%

Question: Which Percent Effect does the source give for `Cc1nn(C)c(N(C)C)c1CNCc1cccnc1-n1cncn1` here?
Answer: 1.22%

Question: Which Percent Effect does the source give for `Cn1ncc2c(=O)[nH]c(CN3CCCC3Cc3ccccc3)nc21` (stereo not given) here?
Answer: 3.61%

Question: For `COc1ccccc1CC1CCCN(CC(N)=O)C1` (stereo not given), which Percent Effect is on record?
Answer: 9.64%

Question: With `Cc1noc(C(C)C)c1C(=O)NCc1cc(F)cc(F)c1` as the compound, how does the Percent Effect read?
Answer: -1.87%

Question: With `Cc1nc(CN(Cc2ccccc2)C2CCS(=O)(=O)C2)oc1C` (stereo not given) as the compound, how does the Percent Effect read?
Answer: 2.71%
